MT1-MMP txn act – activates MT1-MMP transcription | activation factor at 10 µM | HT1080 MT1-MMP promoter luciferase reporter, luminescence, overnight; hits give high values | 0.16% of 86,000 active;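 active = activation factor of at least 2 for MT1-MMP transcription at 10 µM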
ERb SRC1 inh – ER-beta (human) coactivator binding inhibition; Q92731; TR-FRET ER-beta LBD / SRC1-Cy5 peptide binding; receptor agonist-loaded with 1 µM estradiol; inhibition, % at 25.6 µM; 1.3% of 86,000 active;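 active = compounds whose percent inhibition of the receptor-coactivator binding signal exceeds about 50% in the single-dose screen, limit read from the data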
Target sequence (Q92731 whole entry, looked up, the tested form may be a part): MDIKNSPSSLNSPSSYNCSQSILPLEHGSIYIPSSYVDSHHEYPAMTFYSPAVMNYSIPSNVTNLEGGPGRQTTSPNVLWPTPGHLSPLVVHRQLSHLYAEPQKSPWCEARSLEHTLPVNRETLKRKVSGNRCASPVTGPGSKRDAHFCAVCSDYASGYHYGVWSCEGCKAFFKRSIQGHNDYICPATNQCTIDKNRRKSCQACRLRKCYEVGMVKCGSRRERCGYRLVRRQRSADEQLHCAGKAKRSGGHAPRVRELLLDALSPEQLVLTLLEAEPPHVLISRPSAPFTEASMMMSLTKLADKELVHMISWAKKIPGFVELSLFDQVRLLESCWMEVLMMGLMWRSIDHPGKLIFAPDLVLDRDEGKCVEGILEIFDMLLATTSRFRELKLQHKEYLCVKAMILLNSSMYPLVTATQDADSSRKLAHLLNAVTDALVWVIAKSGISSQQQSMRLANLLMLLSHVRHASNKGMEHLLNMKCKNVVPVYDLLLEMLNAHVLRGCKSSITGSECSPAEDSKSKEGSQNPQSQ
ERa coact pot – enhances coactivator binding to human estrogen receptor alpha; coactivator binding (% of control), % at 25.6 µM; P03372; 1.3% of 86,000 active; TR-FRET ERalpha-LBD/SRC-Cy5 coactivator binding, 2 h; 100 = basal binding, no effect; in the data active = activity above about 200%;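 also: binding measured in presence of low estradiol as agonist stimulus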
Calb biofilm kill – kills Candida albicans biofilms; C. albicans biofilm + clotrimazole, Alamar Blue; inhibition, % at 6 µM; 0.14% of 85,000 active;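 active = inhibition above 20%; inactive = inhibition below 20%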;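 also: preformed 24 hr biofilms exposed to compound for 48 hr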
EphB4 ephrin blk – antagonists of human EphB4-ephrin-B2 interaction. 0.15% of 97,000 active. AID 720. EphB4 LBD / TNYL-RAW-Alexa532 peptide, fluorescence polarization. inhibition, % at 7 µM;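 active = inhibition above the screen-wide mean inhibition plus 3 SD, cut at about 15% in these data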
ERa SRC1 inh – ER-alpha (human) coactivator binding inhibition; TR-FRET ER-alpha LBD / SRC-1 peptide, estradiol-bound; inhibition, % at 25.6 µM; AID 629; P03372; 1.7% of 86,000 active; in the data active = inhibition above about 50%
Hits are given with their value; [ ] = another dose, or the depositor's remark. An excerpt weighted towards active compounds, which were near 3.2% of everything screened.

Results for CCCn1c(=O)n(C)c(=O)c2c3oc(=O)c(NC(=O)c4ccc(F)cc4)cc3[nH]c21 ?
MT1-MMP txn act: inactive; ERb SRC1 inh: inactive; ERa coact pot: inactive; Calb biofilm kill: inactive; ERa SRC1 inh: inactive

What do the screens show for `COc1ccccc1NC(=O)c1cc(Cl)ccc1NC(=O)c1ccco1`?
MT1-MMP txn act: inactive; ERb SRC1 inh: inactive; ERa coact pot: inactive; Calb biofilm kill: inactive; EphB4 ephrin blk: inactive; ERa SRC1 inh: inactive

What do the screens show for `CSc1ccc(S(=O)(=O)Nc2c(C)cccc2C)cc1`?
MT1-MMP txn act: inactive; ERb SRC1 inh: inactive; ERa coact pot: inactive; Calb biofilm kill: inactive; EphB4 ephrin blk: inactive; ERa SRC1 inh: 55

Results for CCCSc1nc2c(c(=O)[nH]c(=O)n2C)n1Cc1ccc(C)cc1 ?
MT1-MMP txn act: inactive; ERb SRC1 inh: inactive; ERa coact pot: inactive; Calb biofilm kill: inactive; EphB4 ephrin blk: inactive; ERa SRC1 inh: 67[fluorescence artefact?]

How did CC(C)CCn1cnc2c([nH]c3cccc(Cl)c32)c1=O do in these assays?
MT1-MMP txn act: inactive; ERb SRC1 inh: inactive; ERa coact pot: 596.4[fluorescence artefact?]; Calb biofilm kill: inactive; EphB4 ephrin blk: inactive; ERa SRC1 inh: inactive

Results for Cc1ccc(CCNS(=O)(=O)c2cnc[nH]2)cc1 ?
MT1-MMP txn act: inactive; ERb SRC1 inh: 70; ERa coact pot: inactive; Calb biofilm kill: inactive; ERa SRC1 inh: inactive

What do the screens show for `Cc1ccc(-c2csc3nnc(SCc4csc(C)n4)n23)cc1`?
MT1-MMP txn act: inactive; ERb SRC1 inh: inactive; ERa coact pot: 365[fluorescence artefact?]; Calb biofilm kill: inactive; EphB4 ephrin blk: inactive; ERa SRC1 inh: inactive

How did O=C(Oc1ccc2ccccc2c1)c1ccco1 do in these assays?
MT1-MMP txn act: inactive; ERb SRC1 inh: inactive; ERa coact pot: inactive; Calb biofilm kill: inactive; ERa SRC1 inh: inactive

Results for COC(=O)C(NC(=O)Nc1ccccc1OC)C(C)C (stereo not drawn) ?
EphB4 ephrin blk: inactive

How did c1ccc(COc2ccc(OCCCN3CCCCC3)cc2)cc1 do in these assays?
MT1-MMP txn act: inactive; ERb SRC1 inh: inactive; ERa coact pot: inactive; Calb biofilm kill: inactive; EphB4 ephrin blk: inactive; ERa SRC1 inh: 63[fluorescence artefact?]

What do the screens show for `O=S(=O)(NC1CCCC1)c1ccc(S(=O)(=O)NC2CCCC2)cc1`?
MT1-MMP txn act: inactive; ERb SRC1 inh: inactive; ERa coact pot: inactive; Calb biofilm kill: inactive; ERa SRC1 inh: inactive

Results for N=C(N)SCc1nc2ccccc2c(=O)n1-c1ccccc1Cl ?
EphB4 ephrin blk: inactive

Results for CCc1nnc2sc(-c3ccc(NC(=O)c4ccco4)cc3)nn12 ?
MT1-MMP txn act: inactive; ERb SRC1 inh: inactive; ERa coact pot: inactive; Calb biofilm kill: inactive; EphB4 ephrin blk: inactive; ERa SRC1 inh: inactive

Results for COc1ccc(/C=N/NC(=O)CSc2nnc(CCCc3ccc(OC)c(C)c3)o2)cc1 ?
EphB4 ephrin blk: inactive

How did COc1ccc(OCC(=O)OCC(=O)NCc2ccco2)cc1 do in these assays?
EphB4 ephrin blk: inactive

What do the screens show for `COc1ccc(NC(=O)c2ccc3c(=O)n(Cc4ccco4)c(=S)[nH]c3c2)c(OC)c1`?
MT1-MMP txn act: inactive; ERb SRC1 inh: inactive; ERa coact pot: inactive; Calb biofilm kill: inactive; EphB4 ephrin blk: inactive; ERa SRC1 inh: 73[fluorescence artefact?]

How did CC(=O)c1ccc(NC(=O)c2ccc3nc(-c4ccco4)c(-c4ccco4)nc3c2)cc1 do in these assays?
ERb SRC1 inh: 95[fluorescence artefact?]; ERa coact pot: inactive; Calb biofilm kill: inactive; EphB4 ephrin blk: inactive; ERa SRC1 inh: 92[fluorescence artefact?]

Results for Cc1ccc(C(c2sc3nc(C)nn3c2O)N2CCN(CCO)CC2)cc1 (stereo not drawn) ?
MT1-MMP txn act: inactive

Results for Cc1cccc(NC(=O)c2cnc3scc(C)n3c2=O)c1 ?
MT1-MMP txn act: inactive; ERb SRC1 inh: inactive; ERa coact pot: 335.6[fluorescence artefact?]; Calb biofilm kill: inactive; EphB4 ephrin blk: inactive; ERa SRC1 inh: inactive

How did COc1cc2[nH]c(=S)n(Cc3ccco3)c(=O)c2cc1OC do in these assays?
MT1-MMP txn act: inactive; ERb SRC1 inh: inactive; ERa coact pot: inactive; Calb biofilm kill: inactive; EphB4 ephrin blk: inactive; ERa SRC1 inh: inactive

What do the screens show for `FC(F)(F)c1nc(N2CCCC2)ncc1-c1nnnn1-c1ccc(Cl)cc1`?
EphB4 ephrin blk: inactive

What do the screens show for `COc1ccc(N2C(=O)C3C4C=CC(C4)C3C2=O)c(OC)c1` (stereo not drawn)?
MT1-MMP txn act: inactive; ERb SRC1 inh: inactive; ERa coact pot: inactive; Calb biofilm kill: inactive; EphB4 ephrin blk: inactive; ERa SRC1 inh: inactive

How did CC(NC(=O)c1cccs1)C(c1cccs1)N1CCOCC1 (stereo not drawn) do in these assays?
MT1-MMP txn act: inactive; ERb SRC1 inh: inactive; ERa coact pot: inactive; Calb biofilm kill: inactive; EphB4 ephrin blk: inactive; ERa SRC1 inh: inactive

What do the screens show for `CCOC(=O)c1sc(C)c2c(=O)n(CC(=O)c3ccc(Br)cc3)nnc12`?
MT1-MMP txn act: inactive; ERb SRC1 inh: 59[fluorescence artefact?]; ERa coact pot: inactive; Calb biofilm kill: inactive; EphB4 ephrin blk: inactive; ERa SRC1 inh: inactive

How did Cc1csc2ncc(C(=O)Nc3ccccc3F)c(=O)n12 do in these assays?
MT1-MMP txn act: inactive; ERb SRC1 inh: inactive; ERa coact pot: inactive; Calb biofilm kill: inactive; ERa SRC1 inh: inactive

What do the screens show for `COC(=O)c1ccc(C(NC(=O)OCc2ccccc2)/C(C)=C/[C@@H](C)C(=O)NCCO)cc1` (stereo partly drawn)?
MT1-MMP txn act: inactive

What do the screens show for `COC(=O)c1ccc2c(=O)n(CCCCCC(=O)NCc3ccc4c(c3)OCO4)c(=O)[nH]c2c1`?
MT1-MMP txn act: inactive; ERb SRC1 inh: inactive; ERa coact pot: inactive; Calb biofilm kill: inactive; EphB4 ephrin blk: inactive; ERa SRC1 inh: 88.2

How did CCOc1ncccc1C(=O)OCc1cc(=O)n2c(n1)sc1ccccc12 do in these assays?
ERb SRC1 inh: 56[fluorescence artefact?]; ERa coact pot: inactive; Calb biofilm kill: inactive; ERa SRC1 inh: 84[fluorescence artefact?]

What do the screens show for `CCOC(=O)c1[nH]c(C)c(C(=O)N2CCN(C(=O)OCC)CC2)c1CC`?
MT1-MMP txn act: inactive; ERb SRC1 inh: inactive; ERa coact pot: inactive; Calb biofilm kill: inactive; ERa SRC1 inh: 99.1[fluorescence artefact?]

How did O=C(CSc1nc2c(c(C(F)(F)F)n1)CCc1ccccc1-2)NCc1ccccc1 do in these assays?
MT1-MMP txn act: inactive; ERb SRC1 inh: inactive; ERa coact pot: inactive; Calb biofilm kill: inactive; EphB4 ephrin blk: inactive; ERa SRC1 inh: inactive

What do the screens show for `COC(=O)c1ccccc1NC(=O)c1sc(=S)n(C)c1N`?
MT1-MMP txn act: inactive; ERb SRC1 inh: inactive; ERa coact pot: inactive; Calb biofilm kill: inactive; EphB4 ephrin blk: inactive; ERa SRC1 inh: 70[fluorescence artefact?]

How did CCOc1cccc(-c2nnc3sc(-c4ccco4)nn23)c1 do in these assays?
MT1-MMP txn act: inactive; ERb SRC1 inh: inactive; ERa coact pot: 244; Calb biofilm kill: inactive; ERa SRC1 inh: inactive
